HP1b binding inh – blocks HP1-beta chromodomain binding to methylated histone tails; P83916; AlphaScreen HP1-beta / biotin-H3K9me3 peptide binding; Potency, µM (highest dose often 114 µM), without a hit: at the highest dose activity change, negative = inhibition, hits mostly inhibitors; actives 0.56% (n = 390,000); further: nearly all actives have a fitted effect of over 70% in size
Target sequence (P83916 whole entry, looked up): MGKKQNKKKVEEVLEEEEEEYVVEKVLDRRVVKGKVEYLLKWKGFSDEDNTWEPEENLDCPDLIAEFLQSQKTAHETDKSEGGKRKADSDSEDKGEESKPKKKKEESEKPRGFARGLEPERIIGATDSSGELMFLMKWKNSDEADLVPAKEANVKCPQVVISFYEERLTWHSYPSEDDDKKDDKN
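Compound inhibition of the preformed complex between 50 nM HP1-beta and 50 nM biotinylated H3K9me3 peptide was read by AlphaScreen. Buffer was PBS pH 7.4 with 0.01% Tween-20. Incubations ran 30 min at room temperature, with 10 ug/mL donor/acceptor beads.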
L3MBTL1 block – L3MBTL1 (human) inhibition | Potency, µM (doses to about 57.1 µM), without a hit: at the highest dose activity, negative = inhibition, most hits filed as inhibitors | actives 0.66% (n = 230,000) | AID 485360 | Q9Y468 | AlphaScreen L3MBTL1–H3K9me1 peptide binding; further: on the % scale 0 is the no-effect control and ±100 the full control effect; nearly all actives have a fitted effect of over 60% in size
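AlphaScreen assay: L3MBTL1 (50 nM final) was preincubated 30 min at room temperature with biotinylated H3(1-15)K9me1 peptide (75 nM final), then 30 min with library compounds; streptavidin donor and nickel chelate acceptor beads (10 ug/mL final) added, 30 min dark.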
G9a inh – G9a (human) methyltransferase inhibition; Q96KQ7; G9a H3K9 monomethylation, AlphaScreen, 2 h; Potency, µM (series often up to 102 µM), for the others: at the top dose activity, negative = inhibition, actives largely listed as inhibitors; actives 8.8% (n = 350,000); AID 504332; further: on the % scale 0 is the no-effect control and ±100 the full control effect; nearly all actives have a fitted effect of over 75% in size
Target sequence (Q96KQ7 913-1193 limits assumed): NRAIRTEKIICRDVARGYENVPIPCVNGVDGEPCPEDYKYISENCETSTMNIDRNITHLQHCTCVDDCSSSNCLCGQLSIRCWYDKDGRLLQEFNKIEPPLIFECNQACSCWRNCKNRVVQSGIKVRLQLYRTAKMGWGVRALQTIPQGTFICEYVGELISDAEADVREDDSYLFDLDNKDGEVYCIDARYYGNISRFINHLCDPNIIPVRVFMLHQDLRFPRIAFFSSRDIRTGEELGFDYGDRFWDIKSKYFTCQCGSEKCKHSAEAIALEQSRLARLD
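Quantitative HTS format: methyltransferase activity on a biotin-tagged H3K9 peptide is measured by AlphaScreen, using a rabbit anti-monomethyl-H3K9 antibody with streptavidin donor and anti-IgG acceptor beads. Final levels are 20 nM enzyme, 500 nM peptide, 20 uM SAM; 2 h RT.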
BAZ2B inh – BAZ2B (human) inhibition; AlphaScreen BAZ2B-H3K14Ac peptide displacement; Potency, µM (series often up to 114 µM), inactives show at the top dose activity change, negative = inhibition, hits mostly inhibitors; actives 4.4% (n = 360,000); further: on the % scale 0 is the no-effect control and ±100 the full control effect; nearly all actives have a fitted effect of over 60% in size
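AlphaScreen displacement: compounds (up to 110uM) incubated 30 min at room temperature with a preformed 50 nM BAZ2B/50 nM biotinylated H3K14Ac peptide complex in PBS pH 7.4 with Tween-20. Donor and acceptor beads at 10 ug/mL final added, 20 min light-protected before reading.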
Sfp inh – Sfp phosphopantetheinyl transferase inhibition | Q9F4F7 | Biochemical Sfp PPTase activity, qHTS | Potency, µM, inactives show largest response in the series, negative = inhibition, hits mostly inhibitors | actives 3.5% (n = 310,000);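 further: the enzyme is Sfp with the accession as filed and its product quenches rhodamine fluorescence; 0% = enzyme reaction without inhibitor and -100% = no enzyme wells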
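Buffer: 50 mM Hepes-Na pH 7.6, 10 mM MgCl2, 0.01% Nonidet P-40, 0.01% BSA. Enzyme 15 nM, pre-exposed to compound 15 min; substrates then added and fluorescence change tracked over 30 min.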
JMJD2A Tudor inh – blocks the human JMJD2A Tudor domain; AlphaScreen JMJD2A-Tudor / H3K4me3 peptide binding; Potency, µM (titrated, usually from 114 µM), inactives show at the highest dose activity change, negative = inhibition, actives largely listed as inhibitors; actives 4.4% (n = 390,000); further: on the % scale 0 is the no-effect control and ±100 the full control effect; nearly all actives have a fitted effect of over 50% in size
* = called active by the depositor; ? = inconclusive; nt = not tested or not shown; [ ] = another dose, or the depositor's remark. Hits are enriched below; roughly 12% of the tested compounds scored in any of these assays. The call rests on the fitted dose curve; in most records, active means well fitted curve in the direction sought with a large enough effect; inconclusive means small, poorly fitted or top-dose-only effect, or another doubt; inactive means no such curve, though single readings can be large; an effect the other way counts as inactive or inconclusive. Potency means the concentration at half of the fitted maximal effect.

SMILES	HP1b binding inh	L3MBTL1 block	G9a inh	BAZ2B inh	Sfp inh	JMJD2A Tudor inh
CCOC(=O)C1=C(COC(=O)c2ncc(Cl)c(Cl)c2Cl)NC(=O)NC1C (stereo not drawn)	7.7%	-5.6%	-0.7%[59 µM]	9.8%	nt	-21.2%
COCCNC(=S)N/N=C1\CC(C)CC(C)(C)C1 (stereo not drawn)	1.1%	6.0%	50.1µM*	?	50.1µM*	-24.8%
C/C(=N\NC(=O)c1cccc(Br)c1)c1ccccn1	29.0%	nt	26.6%	3.55µM*	18.0%	22.4µM*
COCCSc1ccccc1C(=O)NCCc1ccccc1	30.5%	5.0%	17.8µM*	-1.7%	56.2µM*	-7.6%
CCCCCCCCS(=O)c1sc2nc(C)cc(C)c2c1N (stereo not drawn)	40.7%	nt	?	-9.8%	44.7µM*	-18.4%
CCc1ccc(OCCNc2cc(N3CCNC(C)C3)ccc2[N+](=O)[O-])cc1 (stereo not drawn)	?	-20.2%	3.7%[2.33 µM]	35.5µM*	nt	39.8µM*
O=C(NC1CCCCC1)c1cc(-c2cccs2)on1	-10.2%	nt	?	6.5%	-10.7%	-15.8%
COC(=O)c1ccc(C(NC(=O)OCc2ccccc2)/C(=C/[C@@H](C)C(=O)N(C)Cc2ccccc2)c2cccnc2)cc1 (stereo partly drawn)	nt	nt	nt	nt	21.6%	nt
O=C(NC(=S)Nc1ccc(Cl)cc1)c1cncc(Br)c1	70.2%	nt	nt	nt	nt	-23.6%
CN(C)c1ccc(NC(=O)C2C3C=CC(C3)C2C(=O)O)cc1 (stereo not drawn)	1.3%	nt	22.4µM*	35.5µM*	50.1µM*	?
Cc1ccc(C(C)C)c(OCCNCCc2ccccc2)c1	?	-9.8%	nt	?	-24.7%	25.1µM*
Cc1cc(C)c2nc3s/c(=C/c4ccccc4)c(=O)n3c2c1	nt	nt	1.26µM*	3.4%	8.91µM*	nt
CCCc1cc(=O)[nH]c(SCC(=O)c2cc(C)n(C)c2C)n1	17.4%	nt	50.1µM*	-34.9%	6.6%	-31.6%
COc1cccc(C2C(C#N)=C(N)Oc3c2oc(CO)cc3=O)c1OC (stereo not drawn)	-6.1%	11.1%	?	-0.9%	-11.5%	17.8µM*
Cc1c(CCOC(=O)c2ccc(Cl)cc2Cl)sc[n+]1CC(=O)c1ccccc1	17.4%	-5.1%	nt	nt	nt	-25.0%
Cc1ccc(CCNC(=O)c2cc3c(=O)n(C)c4ccccc4c3n2C)cc1	7.1%	nt	-0.3%[59 µM]	-15.4%	nt	-17.5%
O=C(Nc1cccc(F)c1)/C(=C/c1ccco1)NC(=O)c1ccco1	-24.5%	nt	28.2µM*	-29.9%	?	?
CCCCNc1nc(Oc2ccc(OCC(N)=O)nn2)nc(N2CCOCC2)n1	43.7%	nt	4.9%[59 µM]	-20.0%	nt	-3.1%
COc1ccc(C2=CC3=C(Br)C(=O)C(C)(OC(=O)c4cnc5ccccc5n4)C(=O)C3=CO2)cc1 (stereo not drawn)	nt	nt	nt	nt	-1.8%	nt
O=C(NN1CCOCC1)c1sc2cccc(F)c2c1Cl	12.8%	-6.5%	28.2µM*	-21.3%	2.6%	-30.1%
COC(=O)c1ccc(CSc2ccc3nnc(-c4cccc(F)c4)n3n2)o1	?	10.6%	17.8µM*	-2.4%	50.1µM*	89.1µM*
Cc1ccc(-n2nc(C)c3c2OC(N)=C(C#N)C3c2ccco2)cc1 (stereo not drawn)	44.7µM*	?	?	17.8µM*	-15.6%	56.2µM*
CCC(C(=O)Nc1cc(-c2nc3cccnc3s2)ccc1C)c1ccccc1 (stereo not drawn)	0.0%	nt	?	?	nt	-29.6%
COc1ccc(N2CCN(C(=O)C(=O)c3c(C)[nH]c4ccccc34)CC2)cc1	-4.1%[57 µM]	nt	39.8µM*	?	20.0%	?
CN(Cc1ccccc1)C(=S)Nc1cccnc1	6.1%	nt	-5.6%	-21.6%	9.0%	56.2µM*
SMILES	HP1b binding inh	L3MBTL1 block	G9a inh	BAZ2B inh	Sfp inh	JMJD2A Tudor inh
c1ccc2oc(-c3csc(N4CCOCC4)n3)cc2c1	-5.4%	nt	39.8µM*	-30.5%	56.2µM*	-15.8%
CCN1CCN(c2ccc(NC(=O)Cc3ccccc3)cc2)CC1	21.6%	nt	-33.1%[12.7 µM]	-35.5%	9.3%	-11.4%
CCC1=NN(C(=O)c2ccccc2Br)C(O)(c2ccc(Br)cc2)C1 (stereo not drawn)	37.4%	5.0%	?	-34.3%	8.7%	-13.8%
Cc1ccc(N2C(=O)CCC2(C(N)=O)c2ccccc2)cc1 (stereo not drawn)	38.4%	3.5%	7.1%	-2.3%	17.8%	-1.4%
Cc1ccc(NC(=O)COc2coc(CN3c4ccccc4CC3C)cc2=O)c(C)c1 (stereo not drawn)	-14.9%	-23.4%	50.1µM*	?	nt	?
CC(=O)N1CCN(CC(O)COc2ccc(OCc3ccccc3)cc2)CC1 (stereo not drawn)	4.3%	?	4.8%[59 µM]	-8.6%	1.4%	-13.6%
CCOc1ccc(C(c2c(O)cc(C)n(Cc3ccco3)c2=O)N2CCN(C)CC2)cc1 (stereo not drawn)	1.4%[57 µM]	nt	?	-9.9%	nt	?
O=C1C(Nc2ccccc2)=C/C(=N/S(=O)(=O)c2cccs2)c2ccccc21	11.2µM*	6.31µM*	8.91µM*	2.82µM*	?	3.98µM*
C/C(CCN1CCCCc2nc(C)c(C)cc21)=N\O[C@@H](C)c1cn([C@H](CO)Cc2ccccc2)nn1	nt	-3.8%	?	-1.6%	12.3%	nt
COc1ccc(OC)c(-c2nnc3n2N=C(c2ccccc2OC)CS3)c1	nt	nt	nt	nt	?	79.4µM*
Cc1ccc(-c2nc3c(c(=O)[nH]c(=O)n3Cc3ccccc3)n2Cc2ccccc2)o1	-6.7%	-3.4%	10µM*	12.7%	12.6µM*	-23.3%
COc1ccc(C(=O)n2cnnc2N)cc1	20.7%	1.9%	?	-9.2%	5.6%	-9.7%
Cc1ccc2nc(NC(=O)CN(C)S(=O)(=O)c3ccc(Br)s3)sc2c1	19.0%	nt	-5.3%[12.7 µM]	-22.9%	21.0%	-22.9%
C#CCOCCOCCOCCNc1nc(N2CCN(C(=O)[C@H](CCCCN)n3cc(CC(C)O)nn3)CC2)nc(N2CCN(C(=O)[C@H](Cc3ccc(O)cc3)n3cc(CCO)nn3)CC2)n1 (stereo partly drawn)	13.9%	nt	nt	nt	nt	-21.6%
Cn1nc(-c2ccc(C(=O)Nc3ccc(F)cc3)cc2)c2ccccc2c1=O	4.9%	4.3%	?	?	-15.0%	-31.9%
COc1ccc(/C=N/n2c(C)nc3ccccc3c2=O)cc1OC	8.0%	nt	44.2%	1.6%	25.3%	-19.3%
Cc1ccsc1C1C(C#N)=C(N)OC2=C1C(=O)CCC2 (stereo not drawn)	33.5%	-7.5%	22.8%	-23.5%	56.2µM*	5.3%
O=C(/C=C/Nc1ccccc1C(=O)O)c1cccs1	38.1%	2.9%	?	-8.8%	11.0%	-8.3%
O=C1NC(=O)/C(=C/c2ccc(-c3ccc(F)cc3O)o2)S1	nt	nt	21.2µM*	nt	nt	nt
Cc1ccc2[nH]c(=O)c(CN(Cc3cccs3)Cc3nnnn3Cc3ccco3)cc2c1	4.7%[57 µM]	nt	nt	nt	nt	?
Cc1[nH]c2ccc(F)cc2c1CCN(Cc1cccnc1)C(=S)Nc1ccc(F)cc1	13.4%	-10.7%	?	9.6%	-9.1%	?

Bioassay records as filed in PubChem BioAssay.
